High-throughput results: PubChem BioAssay, several laboratories
Mcl1 Noxa PPI = disrupts binding of human Mcl-1 to Noxa peptide | TR-FRET Mcl-1/Noxa peptide binding, 2 h | inhibition, % at 21.7 µM | 220,000 tested, 1.5% active;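 active = compounds that cut the protein-peptide binding signal by more than 50% relative to plate controls in a single-dose test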;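 also: His-tagged Mcl-1 with rhodamine Noxa BH3 peptide and terbium anti-His antibody; 0% = Mcl-1 plus Noxa peptide wells and 100% = peptide-only wells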
Target sequence (Q07820 whole entry, looked up): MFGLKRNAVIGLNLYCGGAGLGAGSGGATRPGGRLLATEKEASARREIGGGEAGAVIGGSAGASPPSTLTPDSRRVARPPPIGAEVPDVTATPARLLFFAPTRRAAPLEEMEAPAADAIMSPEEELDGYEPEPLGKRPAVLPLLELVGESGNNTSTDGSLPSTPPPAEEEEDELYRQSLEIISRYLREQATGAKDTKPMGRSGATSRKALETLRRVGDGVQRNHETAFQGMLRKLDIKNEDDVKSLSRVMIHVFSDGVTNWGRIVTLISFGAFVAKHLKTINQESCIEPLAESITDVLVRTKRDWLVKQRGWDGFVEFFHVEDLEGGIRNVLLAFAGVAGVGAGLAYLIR
14-3-3 Bad PPI = disrupts binding of bovine 14-3-3 zeta to phospho-Bad peptide; P63103; TR-FRET 14-3-3zeta/Dy647-pBad peptide displacement, 1 h; inhibition, % at 21.7 µM; 220,000 tested, 0.71% active; AID 781;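 active = inhibition above about 70%, limit read from the data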;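 also: 0% = full 14-3-3 plus peptide FRET controls and 100% = background without 14-3-3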
Target sequence (P63103 whole entry, looked up): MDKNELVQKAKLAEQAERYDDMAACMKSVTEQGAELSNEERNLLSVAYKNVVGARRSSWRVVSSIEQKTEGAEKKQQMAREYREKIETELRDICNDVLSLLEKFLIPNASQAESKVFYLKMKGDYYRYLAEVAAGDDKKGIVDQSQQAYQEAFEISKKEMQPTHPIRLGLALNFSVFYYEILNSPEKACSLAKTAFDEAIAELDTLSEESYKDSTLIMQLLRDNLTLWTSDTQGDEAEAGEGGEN
Bim-Mcl-1 = disrupts Bim peptide binding to human Mcl-1. 190,000 tested, 0.1% active. inhibition, % at 10 µM. Q07820. Bead-based flow cytometry, Bim peptide-Mcl-1 binding; in the data active = inhibition above about 40%;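 also: 0% = no compound tracer wells and 100% = peptide blocker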
p47phox inh = blocks human p47phox regulatory protein of NADPH oxidases | P14598 | p47phox/p22phox peptide binding, fluorescence polarization, 2 h | inhibition, % at 24.7 µM | 220,000 tested, 0.53% active | AID 1274;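 active = inhibition above about 30%, limit read from the data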;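 also: 0% = p47phox with labelled peptide and 100% = labelled peptide alone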
Mcl1 Bid PPI = disrupts binding of human Mcl-1 to Bid peptide | Q07820 | TR-FRET Mcl-1/Bid-Dy647 peptide binding, 1536-well | inhibition, % at 21.7 µM | 220,000 tested, 0.97% active;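 active = compounds that cut the binding signal by more than half at the single screening dose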;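 also: His-tagged Mcl-1 with europium anti-His antibody binding Bid BH3 peptide; 0% = Mcl-1 plus peptide wells and 100% = peptide-only wells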
* = called active by the depositor; [ ] = dose if it differs, or a comment. Only some compounds are listed: those with a hit (about 3.2% of all), similar ones and a draw of the others.

`CCOC(=O)C1(CC)NC(c2ccc(OC)cc2OC)C2C(=O)N(C)C(=O)C21` (centres undefined) gave Mcl1 Noxa PPI 8.1, 14-3-3 Bad PPI -4.6, Bim-Mcl-1 0.0, p47phox inh 6.1 and Mcl1 Bid PPI -4.1.
`Cc1csc(SCC(=O)Nc2ccccc2[N+](=O)[O-])n1` gave Mcl1 Noxa PPI -0.1, 14-3-3 Bad PPI -4.5, Bim-Mcl-1 0.0, p47phox inh -13.6 and Mcl1 Bid PPI -27.2.
`COc1ccc(-c2nc(-c3cccc(C)c3)nc(Cl)c2C#N)cc1` gave Mcl1 Noxa PPI -41.0, 14-3-3 Bad PPI 6.7, Bim-Mcl-1 0.0, p47phox inh -15.5 and Mcl1 Bid PPI 10.2.
For COC(=O)C(Cc1ccccc1)NC(=O)c1ccc(C)cc1 (centres undefined) the results were Mcl1 Noxa PPI 19.1, 14-3-3 Bad PPI -2.4, Bim-Mcl-1 -3.0, p47phox inh -0.8 and Mcl1 Bid PPI -29.3.
For N#C/C(C(=O)c1ccccc1)=C1/SC=C(N)N1c1ccccc1 the results were Mcl1 Noxa PPI 55.2*, 14-3-3 Bad PPI -10.5, Bim-Mcl-1 -3.0, p47phox inh -74.0 and Mcl1 Bid PPI 15.4.
CCOc1ccc2nc(C)cc(Nc3ccc(N4CCOCC4)cc3)c2c1 was read as Mcl1 Noxa PPI 61.8*, 14-3-3 Bad PPI -8.0, Bim-Mcl-1 -2.0, p47phox inh -2.2 and Mcl1 Bid PPI -4.7.
Screening C=C(C)C(=O)Nc1cccc(C2=NOC3(C2)C[C@H](C(N)=O)N(C(=O)c2ccccc2)C3)c1 (some centres undefined) returned Mcl1 Noxa PPI 60.9*, 14-3-3 Bad PPI 29.0, p47phox inh -12.5 and Mcl1 Bid PPI -70.5.
For Nc1ccc(S(=O)(=O)C(F)(F)F)cc1N the results were Mcl1 Noxa PPI 9.8, 14-3-3 Bad PPI -12.9, Bim-Mcl-1 0.0, p47phox inh -8.9 and Mcl1 Bid PPI -54.2.
`CCCCC(=O)OCC(=O)c1[nH]c(C)c(C(=O)OCC)c1C` gave Mcl1 Noxa PPI 11.9, 14-3-3 Bad PPI -2.1, Bim-Mcl-1 2.0, p47phox inh -17.5 and Mcl1 Bid PPI 7.5.
For Nc1nnc(SCC(=O)N2CCN(c3cccc(Cl)c3)CC2)n1-c1ccccc1 the results were Mcl1 Noxa PPI 1.1, 14-3-3 Bad PPI -1.4, Bim-Mcl-1 -3.0, p47phox inh -24.2 and Mcl1 Bid PPI -19.1.
For O=c1c2c(nc3cc(-c4cccc(F)c4)[nH]n13)CCC2 the results were Mcl1 Noxa PPI 14.7, 14-3-3 Bad PPI -13.4, Bim-Mcl-1 -1.0, p47phox inh -10.6 and Mcl1 Bid PPI -25.3.
For O=C(CSc1nc2scc(-c3ccco3)c2c(=O)n1-c1ccccc1)NCC1CCCO1 (centres undefined) the results were Mcl1 Noxa PPI 55.6*, 14-3-3 Bad PPI -4.7, Bim-Mcl-1 -1.0, p47phox inh -15.6 and Mcl1 Bid PPI 3.0.
For c1ccc(CCC2CCCCN2Cc2cn[nH]c2-c2cc3ccccc3o2)nc1 (centres undefined) the results were Mcl1 Noxa PPI 3.2, 14-3-3 Bad PPI -6.8, Bim-Mcl-1 -4.0, p47phox inh 1.1 and Mcl1 Bid PPI -32.4.
For NC(=O)CSc1nc2scc(-c3ccco3)c2c(=O)n1-c1ccccc1 the results were Mcl1 Noxa PPI 54.9*, 14-3-3 Bad PPI 6.1, Bim-Mcl-1 0.0, p47phox inh -15.2 and Mcl1 Bid PPI 6.4.
Screening COc1ccc2[nH]c(=O)c(CN(C(=O)C3CCCO3)c3ccc(C)c(C)c3)cc2c1 (centres undefined) returned Mcl1 Noxa PPI -18.4, 14-3-3 Bad PPI 2.6, p47phox inh 0.5 and Mcl1 Bid PPI 100.4*.
Screening O=C1NC(=S)/C(=C\c2ccc(-c3ccccc3Cl)o2)S1 returned Mcl1 Noxa PPI 100.2*, 14-3-3 Bad PPI -32.7, Bim-Mcl-1 -2.0, p47phox inh -2.5 and Mcl1 Bid PPI -27.7.
Screening COc1ccccc1CNC(=O)CC(NS(=O)(=O)c1ccc(C)cc1)c1ccco1 (centres undefined) returned Mcl1 Noxa PPI 18.7, 14-3-3 Bad PPI -11.9, Bim-Mcl-1 0.0, p47phox inh -5.7 and Mcl1 Bid PPI 92.2*.
For COc1cc(C(=O)OCCN2CCCCC2)ccc1O the results were Mcl1 Noxa PPI 13.4, 14-3-3 Bad PPI -0.2, Bim-Mcl-1 -5.0, p47phox inh -10.6 and Mcl1 Bid PPI -67.0.
`CN1CCC(N(C)CC(=O)Nc2ccccc2N2CCOCC2)CC1` gave Mcl1 Noxa PPI 36.5, 14-3-3 Bad PPI 78.8*, Bim-Mcl-1 3.0, p47phox inh -11.6 and Mcl1 Bid PPI 3.3.
For CCC(C)n1c(=S)[nH]c2c(sc3ccc([N+](=O)[O-])cc32)c1=O (centres undefined) the results were Mcl1 Noxa PPI -27.7, 14-3-3 Bad PPI -6.9, Bim-Mcl-1 -2.0, p47phox inh -2.0 and Mcl1 Bid PPI -97.2.
`O=S(=O)(c1ccc2c(c1)CCCN2)N1CCCC2CCCCC21` (centres undefined) gave Mcl1 Noxa PPI 13.2, 14-3-3 Bad PPI -4.1, p47phox inh 2.3 and Mcl1 Bid PPI -20.0.
Screening Cc1cccc(N=Nc2c(C)c(C#N)c(O)[nH]c2=O)c1 returned Mcl1 Noxa PPI 35.1, 14-3-3 Bad PPI -9.2, Bim-Mcl-1 1.0, p47phox inh 78.7* and Mcl1 Bid PPI -3.8.
`O=C(c1ccco1)N1CCN(Cc2cccc([N+](=O)[O-])c2)CC1` gave Mcl1 Noxa PPI 6.5, 14-3-3 Bad PPI 32.1, Bim-Mcl-1 0.0, p47phox inh -6.0 and Mcl1 Bid PPI 16.7.
For C=CCn1c(SCC(=O)Nc2ccccc2C)nc2sc(C)c(C)c2c1=O the results were Mcl1 Noxa PPI -4.1, 14-3-3 Bad PPI -7.6, Bim-Mcl-1 -6.0, p47phox inh -18.8 and Mcl1 Bid PPI -8.7.
`O=C(Nc1ccc(Oc2ccccc2)cc1)C1CCN(c2ncccn2)CC1` gave Mcl1 Noxa PPI 17.5, 14-3-3 Bad PPI 78.5*, Bim-Mcl-1 0.0, p47phox inh -13.8 and Mcl1 Bid PPI 18.3.
Screening Cc1nnc(NC(=O)COc2ccc3c(C)cc(=O)oc3c2)s1 returned Mcl1 Noxa PPI 79.1*, 14-3-3 Bad PPI 5.2, Bim-Mcl-1 -2.0, p47phox inh -34.6 and Mcl1 Bid PPI -32.6.
Cc1sc(NC(=O)c2ccco2)c(CN2CCN(c3ccccc3)CC2)c1C was read as Mcl1 Noxa PPI 9.9, 14-3-3 Bad PPI 80.1*, Bim-Mcl-1 -2.0, p47phox inh -17.3 and Mcl1 Bid PPI -58.4.
`CCCN(CCC)C(C(=O)Nc1cccc(OC)c1)c1ccccc1` (centres undefined) gave Mcl1 Noxa PPI -12.3, 14-3-3 Bad PPI 0.5, Bim-Mcl-1 -1.0, p47phox inh -14.3 and Mcl1 Bid PPI 95.2*.
O=C(N/N=C/c1cccnc1)c1ccc(CN2c3cccc4cccc(c34)S2(=O)=O)cc1 was read as Mcl1 Noxa PPI 66.3*, 14-3-3 Bad PPI -11.1, Bim-Mcl-1 0.0, p47phox inh -32.9 and Mcl1 Bid PPI -13.4.
Screening N#Cc1c(NCCN)nc(-c2ccccc2)c2c1CCCC2 returned Mcl1 Noxa PPI 7.8, 14-3-3 Bad PPI 14.3, Bim-Mcl-1 0.0, p47phox inh 42.1* and Mcl1 Bid PPI -4.8.
`CCN1C(=O)/C(=C2\SC(=S)N(NC(=O)c3ccccc3O)C2=O)c2ccccc21` gave Mcl1 Noxa PPI 65.4*, 14-3-3 Bad PPI -1.6, p47phox inh -5.0 and Mcl1 Bid PPI -68.7.
